Compound activity: PubChem BioAssay, National Center for Advancing Translational Sciences (NCATS)
D3 antag = D3 dopamine receptor (human) antagonism; 360,000 compounds, 2.5% hits; max response, negative = inhibition, %; P35462; D3R cells, DiscoveRx beta-arrestin luminescence, antagonist mode; stronger effect = lower value; in the data active means max response below about -50%; inconclusive means no clear call, values can overlap the other calls; further: on the % scale 0 is the no-effect control and ±100 the full control effect
Target sequence (P35462 whole entry, looked up): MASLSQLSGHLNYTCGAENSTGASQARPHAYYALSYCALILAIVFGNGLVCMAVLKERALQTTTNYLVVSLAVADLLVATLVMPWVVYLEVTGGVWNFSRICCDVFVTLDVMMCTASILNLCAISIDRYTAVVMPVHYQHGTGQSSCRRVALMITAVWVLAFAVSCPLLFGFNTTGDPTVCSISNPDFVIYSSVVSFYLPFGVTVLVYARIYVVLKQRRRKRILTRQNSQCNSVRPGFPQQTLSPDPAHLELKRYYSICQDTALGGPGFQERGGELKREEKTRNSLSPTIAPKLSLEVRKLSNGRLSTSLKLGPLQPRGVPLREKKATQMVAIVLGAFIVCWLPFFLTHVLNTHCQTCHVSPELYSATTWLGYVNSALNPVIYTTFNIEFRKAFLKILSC
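Cells plated overnight at 1500 cells/well, then exposed to library compounds with dopamine controls for 90 minutes at 37 degrees C. DiscoveRx reagent added for 30–60 minutes at room temperature; luminescence read, quantitative HTS format.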
D3 ag = agonists of human D3 dopamine receptor. P35462. AID 652048. D3R DiscoveRx beta-arrestin cells, luminescence, 90 min. max activation, %. 410,000 compounds, 0.58% hits; in the data active means max activation above about 30%; further: 0% is about no effect
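Cells at 1500/well, incubated overnight, then treated with pinned compounds (dopamine as control) for 90 min at 37 degrees C. DiscoveRx reagent added for 30 - 60 minutes at room temperature; luminescence read.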
S2 tox = cell viability loss in ATXN counter-screen; S2 cells (HEK-293 line with an ATXN2-luciferase reporter) viability, CellTiter-Fluor protease fluorescence, 24 h; 400,000 compounds, 0.49% hits; Potency, µM (series often up to 56.7 µM), usual class: cytotoxic; AID 651635; further: potency means the concentration at half of the fitted maximal effect; nearly all actives have a fitted effect of over 40% in size
TGFb SMAD3 inh = inhibitors of TGF-b signaling; 410,000 compounds, 1.2% hits; HepG2 CAGA-GFP TGF-b/SMAD3 reporter, GFP fluorescence, 18 h; TGF-beta stimulated, 500 pg/mL final; Potency, µM (top dose mostly 46.1 µM), inactives show at the highest dose activity, negative = inhibition, most hits filed as inhibitors; further: potency means the concentration at half of the fitted maximal effect; on the % scale 0 is the no-effect control and ±100 the full control effect; nearly all actives have a fitted effect of over 65% in size
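Using HEPG2 CAGA-GFP reporter cells at 1000 cells/well, we pinned test compounds, stimulated with recombinant TGF-beta (500 pg/mL final) and measured total well GFP after 18 h.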
ATXN2 expr inh = ATXN2 expression inhibition; HEK-293 ATXN2-luciferase reporter, luminescence, 24 h; Potency, µM (doses to about 57 µM), for inactives: at the top dose activity change, negative = inhibition, hits mostly inhibitors; 360,000 compounds, 0.72% hits; further: potency means the concentration at half of the fitted maximal effect; on the % scale 0 is the no-effect control and ±100 the full control effect; nearly all actives have a fitted effect of over 55% in size
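qHTS (up to 57 uM final) was run with 24 h compound exposure of reporter cells at 37 °C. Each well was multiplexed: SteadyGlo luminescence measured ATXN2-luciferase expression after a fluorogenic Gly-Phe-AFC viability readout (25 uM final).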
HepG2 tox = counter-screen for TGF-b inhibitors: cytotoxicity in HepG2 cells; HepG2 CAGA-GFP viability, ATP luminescence, 18 h; Potency, µM (series often up to 46.1 µM), without a hit: top-dose activity change, negative = cytotoxicity, actives largely listed as cytotoxic; 410,000 compounds, 0.76% hits; further: potency means the concentration at half of the fitted maximal effect
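CellTiter-Glo luminescence gave cytotoxicity after 18 hours at 37 degrees C. The cells were HepG2 CAGA-GFP in 1% FBS DMEM, stimulated with 500 pg/mL TGF-beta after compound addition. %Activity was normalised to no-cell wells (complete cell-killing) and DMSO (no toxicity), and curves were fitted and classified.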
* marks the source's active call; other numbers are inactive results; i = inactive; ? = inconclusive; nt = not tested or not shown; [ ] = dose if it differs, or a comment. This is a sample that favours compounds with a hit; in the whole collection about 4.7% have one here. Unless noted, the call rests on the fitted dose curve; in most records, active means well fitted curve in the direction sought with a large enough effect; inconclusive means small, poorly fitted or top-dose-only effect, or another doubt; inactive means no such curve, though single readings can be large; an effect the other way counts as inactive or inconclusive.

SMILES	D3 antag	D3 ag	S2 tox	TGFb SMAD3 inh	ATXN2 expr inh	HepG2 tox
COc1ccc(-c2cc3nc(NCCCN(C)C)n(C)c(=O)c3s2)cc1OC	10	-1	i	12%	-10%	11%
CC(=O)/C=C/c1ccc2ccccc2n1	21	-21	i	?	2%	20µM*
CN(C)CCCN(C(=O)c1cc(Cl)sc1Cl)c1nc2cc3c(cc2s1)OCO3	?	-21	i	?	-19%	-38%
Cc1ccc(NC(=S)NC2CCN(Cc3ccccc3)CC2)cc1C	-52*	0	?	3%	nt	-2%
O=c1c(Cl)c(Cl)cnn1Cc1nnc(-c2ccc(Cl)cc2)o1	-87*	-18	?	13µM*	?	11µM*
CCCCOc1cccc(C(=O)N(Cc2ccc(Br)o2)C2CCS(=O)(=O)C2)c1 (stereo unspecified)	nt	5	nt	?	nt	-16%
CN(C)c1nc(-c2ccccc2)nnc1C(F)(F)F	-64*	3	i	5%	6%	1%
COc1ccc2c(c1)[nH]c1c(=O)n(/N=C/C3C(C)C=C(C)CC3C)c(=O)[nH]c12 (stereo unspecified)	-24	2	i	-23%	?	-28%
CCC1Nc2ncnc(N3CCOCC3)c2N(Cc2ccc(OC)cc2)C1=O (stereo unspecified)	3	10	i	?	9%	16%
CN1CCN(CCCN2c3ccccc3Sc3ccccc32)CC1	nt	-26	?	nt	nt	nt
Cc1ccccc1NC(=O)c1nc(SCc2ccccc2F)ncc1Cl	nt	nt	nt	5%	nt	-2%
O=C(CCNS(=O)(=O)c1ccc(Br)s1)Nc1ccc(Br)cc1	nt	-6	i	?	2%	-70%
CCOC(=S)SSC(=S)OCC	nt	7	nt	nt	nt	nt
C/C=C(/C(=C/C)c1ccc(OC(C)=O)cc1)c1ccc(OC(C)=O)cc1	nt	nt	i	nt	-12%	nt
O=[N+]([O-])c1ccc2ncnc(N3CCN(Cc4ccc5c(c4)OCO5)CC3)c2c1	-17	43*	?	-4%	nt	-17%
CC(C)CC(C(=O)NCc1ccc(F)cc1)N1Cc2ccccc2C1=O (stereo unspecified)	nt	-7	nt	-1%	nt	-4%
COc1cc(/C=C/c2cccc[n+]2C)ccc1OCC(=O)Nc1ccccc1C	-4	0	i	1%	-1%	-3%
O=C(O)c1ccc(Nc2ccc([N+](=O)[O-])c3nonc23)cc1	-77*	-18	?	3%	-3%	-2%
Cc1ccccc1CN1CCc2nnc(C(C)NC(=O)c3cc(F)ccc3F)n2CC1 (stereo unspecified)	nt	nt	i	nt	nt	nt
O=C(O)c1cccc(NC(=O)c2cccc(S(=O)(=O)Nc3cccc(F)c3)c2)c1	nt	-1	i	13%	3%	7%
CC(C)(C)c1ccccc1OCCCCN1CCCC1	-68*	-17	i	5%	-5%	-28%
Nc1nc(-c2ccc(Cl)cc2)c(N=Nc2ccc(S(=O)(=O)N3CCOCC3)cc2)s1	-54*	0	nt	2%	-37%	19%
CCOC(=O)C1CCN(c2ncnc3c2cnn3-c2ccc(OC)cc2)CC1	17	33*	i	21%	-38%	-18%
CC(C)(C)c1ccc(C(=O)N2CCC3(CC2)CC3C(=O)NCCc2ccccn2)cc1 (stereo unspecified)	nt	nt	i	nt	nt	nt
COc1ccc(/C=C/C(=O)NCC(=O)N/N=C/c2cc(Br)ccc2OC)cc1	-58*	-40	i	-14%	-3%	-44%
SMILES	D3 antag	D3 ag	S2 tox	TGFb SMAD3 inh	ATXN2 expr inh	HepG2 tox
O=C(Nc1ccc(Nc2ccccc2)cc1)c1cc([N+](=O)[O-])ccc1Cl	-51*	-7	i	13%	nt	-29%
Cc1cc(NC2CCCCC2)nc2ccccc12	-67*	4	?	-5%	nt	-32%
CC(C)Oc1ccc(C(=O)Nc2nnc(SCC(=O)N3CCOCC3)s2)cc1	3	1	i	7%	10µM*	11%
NC(N)=N/N=C/c1ccc(OCc2ccccc2)c(OCc2ccccc2)c1	10	4	22µM*	18µM*	22µM*	16µM*
CCOC(=O)c1cccc(NS(=O)(=O)c2cc(Br)cc3c2N(C(=O)C2CC2)CC3)c1	nt	12	?	?	?	-6%
Cc1ccc(C)c(CSC2=NCCN2C(=O)Cc2ccc([N+](=O)[O-])cc2)c1	-61*	-8	i	-10%	-25%	13%
CC1=C/C(=N\OS(=O)(=O)c2ccccc2)C(C)=CC1=O	-73*	-1	20µM*	10µM*	22µM*	11µM*
Cc1cc(O)c(C(C)C)cc1C1(c2cc(C(C)C)c(O)cc2C)OC(=O)c2ccccc21	108	61*	nt	13µM*	?	14µM*
Cc1ccccc1Nc1cc2ccccc2c(=O)[nH]1	-9	0	?	4.5µM*	-5%	11µM*
Cc1ccc2cc(CN(C(=O)c3ccc4c(c3)OCO4)C3CC3)c(N(C)C)nc2c1	nt	nt	i	nt	nt	nt
COC(=O)c1c(NC(=O)c2ccc(S(=O)(=O)N3CCCCC3)cc2)sc2c1CCN(C)C2	nt	-5	nt	45%	nt	-29%
N#Cc1ccc(C(=O)NCC(c2ccco2)N2CCCCC2)cc1 (stereo unspecified)	9	1	i	-6%	4%	3%
Cn1c(CC(=O)NCCO)c(Sc2ccccc2)c2ccccc21	-3	-4	i	18%	-10%	22%
CC(C)NC(=O)c1ccc(CN2CCC(Cc3ccccc3)CC2)cc1	-80*	-24	i	6%	-1%	4%
C#CCOCCOCCOCCNc1nc(N2CCN(C(=O)CCCCCCCCCCNC(=O)[C@H](CO)n3cc(CCCSC)nn3)CC2)nc(N2CCN(C(=O)CCCCCCCCCCNC(=O)[C@H](CCCN=C(N)N)n3cc(C[C@@H](C)CC)nn3)CC2)n1	-23	-8	11µM*	?	11µM*	10µM*
Cc1nc([N+](=O)[O-])cn1CC(O)c1ccc2c(c1)OCO2 (stereo unspecified)	nt	nt	nt	-10%	nt	-15%
CN(c1ccc(/C=C/c2ccccc2)cc1)P1(=O)NCCCO1 (stereo unspecified)	nt	nt	nt	1%	nt	-19%
O=c1c(Cl)c(Cl)cnn1Cc1ccccc1Cl	?	-2	10µM*	?	8.9µM*	-104%
CC(=O)SC[C@@H](Cc1ccccc1)C(=O)NCC(=O)OCc1ccccc1	nt	10	i	nt	-4%	nt
CC(=O)Nc1cccc(NC(=O)CSc2nccn2C2CCCC2)c1	nt	1	nt	15%	nt	4%
